According to PubChem BioAssay:
The source made the active and inactive calls. Unless noted, how the calls were made is not given here.

Key:
[1] = compound effects on lung adenocarcinoma cell viability – A549, calcein-AM fluorescence, 48 h, basal, profiling panel (AID 1162); conditions: higher = more signal; further: test concentration not given here
[2] = compound effects on differentiated 3T3-L1 adipocyte viability – cell-based, 3T3-L1 adipocytes, calcein-AM fluorescence, 48 h, basal, profiling panel (AID 1163); conditions: 3T3-L1 adipocytes viability, higher = more signal; further: test concentration not given here
[3] = compound effects on hepatocellular carcinoma cell viability – HepG2, calcein-AM fluorescence, 48 h, basal, profiling panel (AID 1164); conditions: higher = more signal; further: test concentration not given here
[4] = compound effects on multiple myeloma cell viability – MM1S, calcein-AM fluorescence, 48 h, basal, profiling panel (AID 1165); conditions: higher = more signal; further: test concentration not given here
[5] = calcein-AM signal in unstimulated myeloma cells – cell-based, calcein-AM fluorescence, 48 h, PK04 Diversity Set, profiling panel (AID 1166); conditions: RPMI8226 myeloma viability, higher = more signal;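 further: cells grown under basal conditions without added stimulus; test concentration not given here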
[6] = JC-1 mitochondrial signal, unstimulated HepG2 cells – cell-based, JC-1 fluorescence, 24 h, 100 nL compound, profiling panel (AID 1167); conditions: HepG2 mitochondrial potential, higher = more signal; further: test concentration not given here
[7] = JC-1 mitochondrial signal, unstimulated adipocytes – cell-based, JC-1 fluorescence, 3T3-L1 adipocytes, 24 h, 100 nL compound, profiling panel (AID 1168); conditions: JC-1 mitochondrial fluorescence, higher = more signal, called active from +8 up or from −8 down; further: test concentration not given here
[8] = JC-1 mitochondrial signal, unstimulated myeloma cells – cell-based, JC-1 fluorescence, RPMI8226, 24 h, 100 nL compound, profiling panel (AID 1169); conditions: JC-1 mitochondrial potential fluorescence, higher = more signal; further: test concentration not given here
[9] = JC-1 mitochondrial signal, unstimulated MM1S myeloma – cell-based, JC-1 fluorescence, 24 h, 100 nL compound, profiling panel (AID 1170); conditions: MM1S mitochondrial potential, higher = more signal; further: test concentration not given here
[10] = resazurin metabolic signal in A549 cells – cell-based, resazurin fluorescence, 24 h, PK04 Diversity Set, profiling panel (AID 1171); conditions: A549 viability, higher = more signal, called active from +8 up or from −8 down; further: test concentration not given here
[11] = resazurin metabolic signal in HepG2 cells – cell-based, resazurin fluorescence, 24 h, PK04 Diversity Set, profiling panel (AID 1172); conditions: HepG2 viability, higher = more signal; further: test concentration not given here
[12] = budding yeast growth changes without added modifier – OD600, strain BY4716, 24 h, basal condition, primary screen (AID 1173); conditions: S. cerevisiae BY4716 growth, OD600, 24 h; higher = more signal, called active from +8 up or from −8 down
[13] = viability profiling in MM1S myeloma cells – cell-based, resazurin fluorescence, basal, 24 h, PK04 Diversity Set, profiling panel (AID 1174); conditions: higher = more signal, called active from +8 up or from −8 down; further: test concentration not given here
[14] = target: Dihydroorotate dehydrogenase (quinone), mitochondrial (Plasmodium falciparum (isolate 3D7)) (UniProt Q08210); test: inhibition of P. falciparum DHODH – biochemical, C-terminal His tag, absorbance 600 nm, primary screen (AID 1175); conditions: PfDHODH enzyme, DCIP absorbance 600 nm; higher = more signal, called active from +8 up or from −8 down;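 further: recombinant parasite enzyme with a five histidine tag at its C terminus; test concentration not given here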
[15] = inhibition of PAO1 biofilm formation – strain PAO1, LB-PBS medium, absorbance 600 nm, primary screen (AID 1176); further: test concentration not given here; conditions: P. aeruginosa PAO1 growth/biofilm, A600, 12 h; higher = more signal
[16] = growth modulation of vineyard yeast isolate – strain RM11-1a, OD600, basal, 24 h, primary screen (AID 1177);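 further: cultures grown under basal conditions with no added stressor; test concentration not given here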; conditions: S. cerevisiae RM11-1a growth, OD600, 24 h; higher = more signal, called active from +8 up or from −8 down
[17] = growth of efflux-deficient E. coli DRC39 – strain DRC39, OD650, 24 h, E. coli filamentation inducers, primary screen (AID 1178);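 further: growth measured as culture turbidity by optical density at 650 nm; test concentration not given here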; conditions: E. coli DRC39 acrAB, higher = more signal, called active from +8 up or from −8 down
[18] = growth of efflux-deficient E. coli DRC39 – strain DRC39, OD650, 48 h, E. coli filamentation inducers, primary screen (AID 1179);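 further: screen aims at cell division blockers that make cells filament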; conditions: E. coli DRC39 delta-acrAB growth, higher = more signal, called active from +8 up or from −8 down
[19] = viability profiling in RPMI8226 myeloma cells – cell-based, resazurin fluorescence, basal, 24 h, PK04 Diversity Set, profiling panel (AID 1180); conditions: higher = more signal;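 further: RPMI8826 multiple myeloma cell line at 5000 cells per well; test concentration not given here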
[20] = target: E3 ubiquitin-protein ligase XIAP (Homo sapiens) (UniProt P98170); test: small molecules binding XIAP protein – biophysical, small-molecule microarray, fluorescence 635 nm, primary screen (AID 1181); conditions: higher = more signal;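 further: score merges 667 nm emission and signal to noise over triplicate slides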
Chain of E3 ubiquitin-protein ligase XIAP (Homo sapiens) (P98170 whole entry, looked up): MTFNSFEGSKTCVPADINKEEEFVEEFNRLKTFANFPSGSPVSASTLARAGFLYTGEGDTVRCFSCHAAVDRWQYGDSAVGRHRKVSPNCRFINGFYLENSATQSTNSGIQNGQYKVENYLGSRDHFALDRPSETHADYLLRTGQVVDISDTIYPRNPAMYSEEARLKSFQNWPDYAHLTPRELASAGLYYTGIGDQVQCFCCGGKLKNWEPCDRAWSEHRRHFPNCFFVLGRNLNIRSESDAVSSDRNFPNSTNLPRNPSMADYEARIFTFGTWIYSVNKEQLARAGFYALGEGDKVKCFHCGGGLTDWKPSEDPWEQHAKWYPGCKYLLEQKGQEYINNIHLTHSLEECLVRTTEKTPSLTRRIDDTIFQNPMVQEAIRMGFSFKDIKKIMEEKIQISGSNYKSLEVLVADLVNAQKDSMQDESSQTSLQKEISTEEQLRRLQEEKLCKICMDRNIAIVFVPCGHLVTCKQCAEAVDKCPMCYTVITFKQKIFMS

Chain of Dihydroorotate dehydrogenase (quinone), mitochondrial (Plasmodium falciparum (isolate 3D7)) (Q08210 whole entry, looked up): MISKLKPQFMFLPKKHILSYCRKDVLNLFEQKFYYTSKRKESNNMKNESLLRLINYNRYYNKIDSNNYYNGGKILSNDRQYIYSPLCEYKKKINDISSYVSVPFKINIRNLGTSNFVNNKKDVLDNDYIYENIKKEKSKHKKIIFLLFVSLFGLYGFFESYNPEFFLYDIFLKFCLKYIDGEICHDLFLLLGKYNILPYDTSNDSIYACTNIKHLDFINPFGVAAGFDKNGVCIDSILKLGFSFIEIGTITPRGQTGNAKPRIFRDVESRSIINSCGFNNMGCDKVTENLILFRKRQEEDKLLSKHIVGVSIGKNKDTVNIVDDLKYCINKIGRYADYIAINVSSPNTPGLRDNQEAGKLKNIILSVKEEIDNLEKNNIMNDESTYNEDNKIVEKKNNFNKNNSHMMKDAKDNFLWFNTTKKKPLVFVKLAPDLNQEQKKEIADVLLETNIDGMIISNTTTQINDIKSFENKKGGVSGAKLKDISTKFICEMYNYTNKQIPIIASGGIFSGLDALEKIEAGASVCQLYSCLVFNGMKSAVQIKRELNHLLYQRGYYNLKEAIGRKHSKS

Row | SMILES | z-score [1] | z-score [2] | z-score [3] | z-score [4] | z-score [5] | z-score [6] | z-score [7] | z-score [8] | z-score [9] | z-score [10] | z-score [11] | z-score [12] | z-score [13] | composite z-score [14] | z-score [15] | z-score [16] | z-score [17] | z-score [18] | z-score [19] | composite z-score [20]
1 | C[C@]12C(=O)N(CCO)[C@@H]3C(=O)N(c4ccc(Cl)cc4)CC=CC31O[C@@H]1/C=C\CCCOC(=O)C12 (stereo not given in full) | 0.614 | 1.38 | 0.488 | 0.971 | -0.966 | -0.646 | -0.766 (inactive) | -0.129 | 1.61 | -1.3 (inactive) | -0.561 | 0.13 (inactive) | -0.562 (inactive) | -0.141 (inactive) | -0.481 (inactive) | 0.556 (inactive) | -1.18 (inactive) | -1.25 (inactive) | -0.184 | -0.0746
2 | C=CCC(OC(C)=O)[C@@H]1[C@@H](N(Cc2ccc(-c3ccccc3)cc2)C(=O)Cc2ccc(OC)cc2)c2cc(OCCCO)ccc2N1C(=O)Cc1ccc(OC)cc1 (stereo not given in full) | 0.0816 | 0.9 | -0.103 | 0.11 | -0.203 | 2.58 | -0.454 (inactive) | -0.0751 | 0.504 | 0.117 (inactive) | -0.626 | 0.118 (inactive) | -0.622 (inactive) | -0.0632 (inactive) | 0.186 (inactive) | -0.565 (inactive) | -0.105 (inactive) | -0.403 (inactive) | -0.357 | -0.185
3 | O=C(NCCN1CCOCC1)[C@@H]1c2ccccc2C(=O)N(CC23CC4CC(CC(C4)C2)C3)[C@H]1c1ccc(CO)cc1 | -0.0791 | 1.43 | 0.45 | -0.846 | -0.327 | 2.95 | -0.634 (inactive) | 0.434 | -0.388 | 1.8 (inactive) | 0.258 | -1.18 (inactive) | 0.631 (inactive) | 0.533 (inactive) | -0.121 (inactive) | 1.19 (inactive) | 0.1 (inactive) | 0.108 (inactive) | 0.96 | 0.0593
4 | CC(C)C[C@H]1NC(=O)CNC(=O)[C@@]23C(=O)N[C@@H](Cc4ccccc4)C2[C@H](C)[C@@]2(C)O[C@H]2C3/C=C/C/C=C\CNC1=O (stereo not given in full) | -0.518 | 0.535 | -0.899 | -0.101 | -0.0815 | -0.561 | 0.451 (inactive) | -0.469 | -0.112 | 0.478 (inactive) | -0.657 | -0.572 (inactive) | 0.105 (inactive) | -0.341 (inactive) | 1.11 (inactive) | 0.0636 (inactive) | -0.288 (inactive) | -0.141 (inactive) | 0.293 | -0.122
5 | COC(=O)[C@@]1(Cc2ccc(F)cc2)[C@H]2c3cc(C(=O)N(C)C)n(Cc4cccc5ccccc45)c3C[C@H]2CN1C(=O)c1ccccc1 | -0.994 | -0.296 | 0.156 | -0.0591 | -0.489 | -0.0443 | -2.25 (inactive) | -0.207 | -0.774 | 0.0731 (inactive) | -0.488 | 1.91 (inactive) | -1.32 (inactive) | -0.0341 (inactive) | 1.75 (inactive) | 1.75 (inactive) | -0.609 (inactive) | -0.707 (inactive) | -1.04 | 1.6
6 | Cc1ccc(S[C@]2(C(=O)NC3CC3)CC(=O)N(C3Cc4ccccc4C3)[C@@H]2c2ccc(CO)cc2I)cc1 | 0.828 | 0.689 | 0.193 | -2.21 | -1.9 | -0.24 | -0.411 (inactive) | -0.502 | -0.499 | 0.395 (inactive) | -0.386 | -4.29 (inactive) | -2.54 (inactive) | 0.282 (inactive) | 0.0493 (inactive) | 0.283 (inactive) | 0.112 (inactive) | -0.266 (inactive) | -1.24 | -0.174
7 | C=CCNC(=O)[C@@H]1[C@H]2C(=O)O[C@H](c3ccccc3)[C@H](c3ccccc3)N2[C@H](c2ccc(O)cc2)[C@@]12C(=O)N(C(=O)OCCOC)c1ccc(C#CCC(C(=O)OC)C(=O)OC)cc12 | 0.468 | 0.0473 | 0.419 | -1.83 | -2.88 | 0.206 | 0.605 (inactive) | -0.161 | -0.012 | -0.419 (inactive) | 0.475 | -0.17 (inactive) | 0.716 (inactive) | -2.5 (inactive) | 0.089 (inactive) | 1.88 (inactive) | 1.09 (inactive) | 0.666 (inactive) | -1.73 | 0.0859
8 | C=CCOC(=O)[C@@H]1[C@H]2C(=O)O[C@H](c3ccccc3)[C@H](c3ccccc3)N2[C@H](c2ccc(OCCOC(=O)[C@H]3C[C@H]4C(=O)N[C@@H](CCCCN(C)C)C(=O)N4[C@H]3c3cccc(OCCO)c3)cc2)[C@@]12C(=O)Nc1ccccc12 | -0.555 | -0.453 | -0.113 | 0.293 | -2.17 | -1.29 | -0.5 (inactive) | -0.928 | -0.689 | 0.64 (inactive) | 0.594 | 0.756 (inactive) | 0.75 (inactive) | 0.0193 (inactive) | -0.475 (inactive) | 0.237 (inactive) | 0.292 (inactive) | 0.352 (inactive) | 0.835 | -0.0102
9 | C=CC[C@H](OC(=O)Nc1ccc(SC)cc1)c1ccc(O)c(F)c1 | -1.24 | -0.152 | -1.82 | -1.59 | -1.64 | -3.17 | 2.25 (inactive) | -0.325 | -0.716 | -1.01 (inactive) | -0.124 | -15.5 (active) | -0.868 (inactive) | -1.32 (inactive) | 1.1 (inactive) | -11 (active) | 0.332 (inactive) | -0.343 (inactive) | -1.54 | 0.0297
